Consider 95 compounds from PubChem BioAssay AID463173 (ICCB-Longwood Screening Facility, Harvard Medical School, 2010).

Screen size: about 52,000 compounds; about 1,700 (3.3%) were called active. The sample holds actives, similar compounds and a random draw of the others, so the mix is not that of the screen. Values without a mark were called inactive. No stated cut-off is given here; in the data, active means survival mostly below about 52% (no sharp cut-off); inactive means mostly above about 56%.

This assay concerns Wild type. The assay can be described thus: S. aureus survival, RN4220 and DeltatarO strains – OD600, teichoic acid synthesis inhibitors, primary screen (AID 463173). The conditions noted are these: S. aureus RN4220 wild type/DeltatarO growth, OD600, 18 h, hits give low values, screened at 18.75 µg/mL (by protocol).
On to `COc1ccccc1N1CCN(Cc2nnc(-c3ccccc3C)o2)CC1`, for which the survival is 82%.

Turning to `Cc1c(Cl)cccc1NC(=O)CC(c1cccs1)N1Cc2ccccc2C1=O` (stereo not given), the survival is 0% (active).

`Nc1cccc(Cl)c1N1CCOCC1`: the survival is 110%. Regarding `COc1ccc(C)cc1NC(=O)N(C(C)C)C1CCN(C(C)=O)CC1`, the survival was 85%. With `Cc1ccc(-c2nc(C)c(CCNS(=O)(=O)c3ccccc3F)s2)cc1`, the survival is 67%.

As for `COc1cccc(N2CCN(C(=O)CN3CCSc4ccc(S(=O)(=O)N(C)C)cc43)CC2)c1`, the survival was 72%. On to `Cc1nc2c3ccccc3nc(NNC(=O)CCC(=O)N3CCN(c4ccccc4)CC3)n2n1`, for which the survival is 81%.

On to `O=c1cc(-c2ccccc2)nc(SCc2nc(-c3cccc(C(F)(F)F)c3)no2)[nH]1`, for which the survival is 83%.

For the compound `Oc1cccc(Nc2nc(-c3ccccc3)nc3ccccc23)c1`, the survival was 19%. The figure for `O=C(c1cccs1)c1cn(CCOc2ccccc2F)c2ccccc12` is 75%. In the case of `CCOc1ccc(S(=O)(=O)NCC(c2ccco2)S(=O)(=O)c2ccc(F)cc2)cc1` (stereo not given), the survival is 90%. `CCOc1ccc(N(CC)C(=O)CCc2nc(-c3ccccc3F)no2)cc1`: the survival was 39%. Consider `O=C(CCC(=O)N1CC2CCCN2c2ccccc21)NCc1ccccc1Cl` (stereo not given), for which the survival was 69%. As for `Cc1cc(NC(=O)c2ccc(Cl)c(Cl)c2)ccc1NC(=O)c1ccco1`, the survival is 95%.

For the compound `COc1ccc(-n2cc(C(=O)Oc3cc(C)cc(C)c3)c3ccccc3c2=O)cc1`, the survival is 153%. Consider `Cc1ccc(-n2ncc3c(Nc4ccc5c(c4)OCCO5)ncnc32)cc1C`, for which the survival was 100%. For the compound `COc1ccc(-c2nc(CSCC(=O)NCc3ccccc3Cl)c(C)o2)cc1OC`, the survival is 70%.

As for `CC(C)N(C(=O)c1cc2c(Cl)nc3ccccc3c2s1)C1CCCCC1`, the survival was -1% (active).

For the compound `CCCn1c2ccccc2c2cnn(CC(=O)N3CCC(C)CC3)c(=O)c21`, the survival was 67%.

As to `COc1ccc(CCNC(=O)c2ccc3c(c2)nc2n3CCCCC2)cc1OC`, the survival is 84%.

As for `Cc1ccc(C(=O)CSc2nc3cc(C(=O)NC4CCCC4)ccc3c(=O)n2CC2CCCO2)c(C)c1` (stereo not given), the survival was 63%. To `COc1cc(C(=O)Nc2ccc(OCc3cc(=O)n4cccc(C)c4n3)cc2)cc(OC)c1OC` belongs 133%; to `O=C(Cn1nnc2sc3c(c2c1=O)CCCC3)Nc1ccc(F)c(Cl)c1`, 33%.

For `Cc1ccc2nc(COc3ccccc3NC(=O)c3ccccc3F)cc(=O)n2c1`, the survival was 80%. With `COc1ccc(S(=O)(=O)NCCc2cn3ccsc3n2)cc1`, the survival is 82%. With `c1ccc(C(c2cccs2)c2c[nH]c3ccccc23)cc1` (stereo not given), the survival is 17%. For `CCN(CC)CCCNC(=O)CCCn1ncn2c(cc3occc32)c1=O`, the survival was 85%. `CCCCN(C)C(=O)CSc1nc2ccccc2nc1Cc1ccc(C)cc1`: the survival was 0% (active). Regarding `CCC(C(=O)Nc1ccc(C(C)=O)cc1)n1cnc2nc3c(cc2c1=O)CCCC3` (stereo not given), the survival was 63%. As to `COc1ccc(NS(=O)(=O)c2ccc3[nH]c4c(c3c2)CCCC4)c(OC)c1`, the survival was 99%. The figure for `COc1ccc(-n2ccnc(NCc3ccccc3OC)c2=O)cc1` is 85%. As for `COc1ccccc1NC(=O)CN(c1ccc(C(C)C)cc1)S(=O)(=O)c1c(C)noc1C`, the survival was 88%.

On to `CC(=O)N1CCC(N(Cc2ccc(C)o2)C(=O)Nc2ccccc2F)CC1`, for which the survival is 85%. On to `COC(=O)c1ccc(NC(=O)C2(S(=O)(=O)c3ccc(C)cc3)CC2)cc1`, for which the survival is 133%.

As to `Fc1cccc(-c2cc3nc4c(c(NCCCN5CCOCC5)n3n2)CCCC4)c1`, the survival was 103%. The figure for `COc1ccc(-c2cc3nccc(-c4cc(Cl)c(C)cc4O)n3n2)cc1` is 82%; for `Cc1cccc(Cn2c(-c3cccs3)nc3ccccc32)c1` it is -6% (active).

For `Cn1cc(S(=O)(=O)c2cccc(Cl)c2)c(=O)c2cc(F)c(N3CCN(c4ccccc4)CC3)cc21`, the survival was 1% (active). `COc1ccc(-c2noc(COc3cc(C)c(Br)c(C)c3)n2)cc1OC`: the survival is 80%. Take `CCCn1c(=O)c2sccc2n2c(CCCC(=O)N3CCN(c4ccc(OC)cc4)CC3)nnc12`: the survival was 99%.

Regarding `COc1ccc(OC)c(CNc2ncc(-c3ccc(Cl)cc3)n2C)c1`, the survival is 34%.

Turning to `COc1ccc(C2C=C(c3ccccc3)Nc3nc(NS(=O)(=O)c4ccccc4)nn32)cc1` (stereo not given), the survival is 29%. `O=C(CSc1nnc(-c2cccc(F)c2)o1)N1c2ccccc2Sc2ccccc21`: the survival is 103%. Turning to `Cc1ccc2c(CC(=O)Nc3cccc(C(F)(F)F)c3)coc2c1`, the survival was 8% (active). With `COc1ccc(N2CC(NC(=O)CCCc3ccccc3)CC2=O)cc1` (stereo not given), the survival is 0% (active).

In the case of `CCc1nc2c(cnn2-c2ccc(C)cc2)c(=O)n1-c1ccc(C)cc1`, the survival was 18% (active).

Take `CC1(c2ccc(Cl)cc2)CC(C)(C)N(C(=O)c2cccc(F)c2)c2ccccc21` (stereo not given): the survival was 7% (active). Consider `Cc1ccc(C(=O)NCC(c2ccc3c(c2)OCO3)N2CCN(c3ccc(F)cc3)CC2)cc1` (stereo not given), for which the survival was 68%.

In the case of `CCCCN(C)CC(O)Cn1cc(/C=C/C(=O)c2ccc(OC)c(OC)c2)c2ccccc21` (stereo not given), the survival is 87%. Take `O=C1CCSc2ccc(S(=O)(=O)Nc3cccc(C(F)(F)F)c3)cc2N1`: the survival was -4% (active). As to `Clc1ccc(-c2nnn3c2nc(NC2CCCCC2)c2ccccc23)cc1`, the survival is 57%. Take `O=C(NCc1ccccc1Cl)c1ccc(Cn2c(SCc3ccccc3)nc3cccnc32)cc1`: the survival is 68%.

As to `CCC(=O)C1=C(c2ccc(F)cc2)N(C(=O)CC)n2cnnc2S1`, the survival is 133%. As to `COc1ccc(C2C(=O)N(C3CCC(C)CC3)CC(=O)N2C2CCCCC2)cc1OC` (stereo not given), the survival was 64%.

For `CS(=O)(=O)Nc1ccc2c(c1)OCO2`, the survival is 94%. Regarding `COc1ccc(CNc2nc3c(-c4cccc(F)c4)nnn3c3ccccc23)cc1`, the survival was 86%. To `CCN1CCN(c2csc3ccc(Br)cc3c2=O)CC1` belongs 83%; to `Cc1ccccc1Cc1c(C)nc2c(-c3ccccc3)c(C)[nH]n2c1=O`, -13% (active).

On to `CCCCNC(=O)c1c(C)oc2ncn(CC(C)C)c(=O)c12`, for which the survival was 1% (active). For `COC(=O)c1cc2sc(C)cc2n1Cc1ccc(F)cc1Cl`, the survival was 65%. Take `CCOC(=O)C1CCN(C(=O)c2cc3sc(C)cc3n2C)CC1`: the survival was 89%. With `COc1ccc(S(=O)(=O)n2nc(C)c(S(=O)(=O)N3CCC(C)CC3)c2C)cc1OC`, the survival was 81%. Regarding `CCOc1ccc(CCNC(=O)C2COc3ccccc3C2)cc1OCC` (stereo not given), the survival was -2% (active). For the compound `O=C(c1ccc(Cl)cc1)n1nc(-c2ccco2)nc1NCc1cccs1`, the survival was 87%.

As for `Cc1ccc(C(=O)c2cn(Cc3ccc(F)cc3)c3nc(C)ccc3c2=O)cc1`, the survival was 95%.

Consider `COc1ccc(-c2cccc(NS(=O)(=O)c3cc(C(F)(F)F)ccc3Cl)c2)nn1`, for which the survival is 59%. For the compound `CC(=O)Nc1ccc(NC(=O)CSc2nc3ccccc3nc2N2CCC(C)CC2)cc1`, the survival is 80%. Turning to `Cc1ccc(-c2csc(=Nc3ccccc3)n2CCCO)cc1`, the survival is -7% (active). Consider `CC(C)c1ccc(Nc2c(-c3ccsc3)nc3ccc(Cl)cn23)cc1`, for which the survival was 95%. For the compound `COc1cc(OC)cc(C(=O)Nc2cccc(-c3cn4ccsc4n3)c2)c1`, the survival was 1% (active). As to `COc1cc(-c2nnn(CC(=O)Nc3ccc(OC(F)(F)F)cc3)n2)cc(OC)c1OC`, the survival is 92%.

As for `CN(C(=O)C1CCN(c2ncnc3c2nc2n3CCCCC2)CC1)c1ccccc1F`, the survival was 60%. Turning to `CCOC(=O)C1CCN(c2nc3ccccc3nc2Cl)CC1`, the survival is -26% (active).

In the case of `CCOC(=O)C(Cc1c[nH]c2ccccc12)NC(=O)COc1ccc(CC)cc1` (stereo not given), the survival was 32%. Consider `Cc1ccc(N(O)C(=O)Nc2ccccc2)cc1`, for which the survival was 119%. Consider `CCOc1ccccc1-c1nc(=S)[nH][nH]1`, for which the survival is 110%. For `COc1ccccc1CNC(=O)Cn1cc2c(n1)-c1c(oc(C(=O)N3CCOCC3)c1C)CC2`, the survival is 84%. As to `COc1ccccc1OC(C)C(=O)N1CCN(CCc2ccccn2)CC1` (stereo not given), the survival is 82%. Consider `COc1cc(C(=O)N(Cc2cccnc2)c2nc3cc(C)c(C)cc3s2)cc(OC)c1OC`, for which the survival is 22%. Consider `COc1cccc(Cc2nc3ccccc3nc2SCC(=O)Nc2cccc(C)c2)c1`, for which the survival was 128%.

Take `Cc1oc(-c2cccc(Cl)c2)nc1CSCC(=O)NCc1ccccc1Cl`: the survival was -1% (active). Turning to `Cc1cc(C)nc(NS(=O)(=O)c2ccc(NC(=O)c3nc(SC(C)C)ncc3Cl)cc2)n1`, the survival is 79%.

Turning to `CC(=O)Nc1ccc(OCC(O)CN2CCN(c3ccc(C)c(Cl)c3)CC2)cc1` (stereo not given), the survival is 98%.

Turning to `Cc1ccc(C(=O)NCc2nnnn2-c2ccc(C)c(C)c2)cc1`, the survival is 82%. To `COc1cccc(N2CCN(C(=O)CCn3nc(C)c(S(=O)(=O)N4CCCC4)c3C)CC2)c1` belongs 76%; to `O=C(CCSCc1ccccc1Cl)N1CCN(c2cccc(Cl)c2)CC1`, 75%. Consider `Cc1cc(C)n(-c2nc3ccccc3nc2Nc2ccc(C(C)C)cc2)n1`, for which the survival is 5% (active). As for `Cc1cccc(N2CCN(C(=O)c3ccc4c(Cl)c5c(nc4c3)CCCC5)CC2)c1C`, the survival was 88%. In the case of `Cc1ccc2[nH]c(=O)c3cc(C(=O)N(C)c4ccc(Br)cc4)sc3c2c1`, the survival was 81%. To `Cc1ccc(C)c(C(=O)CSc2nc(-c3ccccc3)nc3c2CCCC3)c1` belongs 6% (active); to `Cc1cc(C)c(NC(=O)c2oc3c(c2C)-c2[nH]ncc2CC3)c(C)c1`, 81%. In the case of `Cc1c(Cl)ccc2sc(N3CCN(C(=O)CS(=O)(=O)c4ccccc4)CC3)nc12`, the survival was 124%. Turning to `O=C1CC(c2nc3ccccc3n2CCCCOc2ccccc2)CN1c1ccccc1Cl` (stereo not given), the survival is 61%. To `COc1ccc(-c2cc(C(=O)Oc3cccc(C)c3)c3ccccc3n2)cc1` belongs 3% (active); to `C=C(C)Cn1c(=O)c2c(nc3n2CCN3c2ccc(F)cc2)n(C)c1=O`, 85%.
